RXFP1 agonist – agonists of human relaxin receptor RXFP1. HEK293T-RXFP1 cAMP TR-FRET, 30 min; response scale: percent of porcine relaxin response, buffer zero. Potency, µM (titrated, usually from 57.5 µM), inactives show at the highest dose activation, most hits filed as activators. Q9HBX9. AID 2676. 370,000 tested, 0.3% active; active means well fitted activation curve with a large enough effect; inconclusive means small, poorly fitted or top-dose-only effect; further: potency means the concentration at half of the fitted maximal effect; nearly all actives have a fitted effect of over 60% in size
Target sequence (Q9HBX9 whole entry, looked up): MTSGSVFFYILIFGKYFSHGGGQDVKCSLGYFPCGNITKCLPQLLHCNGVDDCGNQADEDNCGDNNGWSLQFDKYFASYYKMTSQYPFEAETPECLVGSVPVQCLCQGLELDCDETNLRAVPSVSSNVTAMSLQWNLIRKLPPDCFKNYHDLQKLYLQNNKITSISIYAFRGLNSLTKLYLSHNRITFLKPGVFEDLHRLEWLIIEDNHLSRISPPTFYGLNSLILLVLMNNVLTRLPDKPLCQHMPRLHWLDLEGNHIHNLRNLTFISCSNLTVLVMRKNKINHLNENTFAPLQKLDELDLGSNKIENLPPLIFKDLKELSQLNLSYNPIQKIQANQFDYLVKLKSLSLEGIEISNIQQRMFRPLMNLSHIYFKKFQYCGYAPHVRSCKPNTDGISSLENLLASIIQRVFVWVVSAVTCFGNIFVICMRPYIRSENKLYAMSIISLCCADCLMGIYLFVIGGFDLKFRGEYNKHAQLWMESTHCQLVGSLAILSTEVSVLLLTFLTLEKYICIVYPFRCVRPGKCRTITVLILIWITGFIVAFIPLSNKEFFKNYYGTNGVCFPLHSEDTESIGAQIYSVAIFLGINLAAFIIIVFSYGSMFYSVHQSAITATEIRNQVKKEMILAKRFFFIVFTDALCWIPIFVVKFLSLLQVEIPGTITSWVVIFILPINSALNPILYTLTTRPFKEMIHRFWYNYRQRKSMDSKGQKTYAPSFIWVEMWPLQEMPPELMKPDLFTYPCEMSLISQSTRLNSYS
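Agonist response is measured as cAMP accumulation in an RXFP1-transfected HEK293T line under PDE4 inhibition. Values are scaled between buffer-only and 29 nM porcine relaxin, and EC50s come from standard Hill equation fits.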
pAkt inh – Akt phosphorylation inhibition; Neuro2A IGF-stimulated pAkt S473 HTRF, 20 min; active compounds read low; activity change, % for hits at 50 µM; 360,000 tested, 0.32% active; AID 651550; in the data active means activity change below about -80%; inconclusive means mostly about -51% to -80%
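Single-point screen (50 µM final compound) in Neuro2A cells stimulated 20 min with 6 nM IGF at 37 deg C. After lysis, Ser473-phosphorylated Akt read by HTRF (ex 330 nm, em 615/665 nm) as the 665/615 ratio.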
RXFP1 antag – RXFP1 (human) relaxin receptor antagonism | HEK293-RXFP1, relaxin-stimulated cAMP HTRF, 30 min; active compounds read low | activity change, negative = inhibition, % at 57.5 µM | AID 1259400 | 350,000 tested, 0.59% active | Q9HBX9;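 active means activity change of -60% or lower, but not beyond a set lower limit; inconclusive means change between -60% and -40%, or beyond the set limit; inactive means change above -40%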
hERG WT inh – KCNH2 (human, wildtype) channel inhibition; AID 720551; activity change, % at 1.84 µM; 340,000 tested, 0.37% active; Q12809; U2OS, BacMam KCNH2, thallium flux FluxOr; active compounds read low;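 active means maximum activity change below -70%; inconclusive means maximum activity change between -70% and -50%; inactive means maximum activity change above -50%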
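U2OS cells transduced with wild-type KCNH2 virus are loaded with FluxOr dye for 45 min, and thallium flux is measured in kinetic reads before and after stimulation buffer. Rate constants are normalized to DMSO controls.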
KCNH2 3.1 inh – inhibitors of human KCNH2 3.1 potassium channel isoform | activity change, % (tested at about 1.8 µM) | AID 720553 | U2OS KCNH2 3.1, thallium flux FluxOr; active compounds read low | 340,000 tested, 0.95% active;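 active means maximum activity change below -70%; inconclusive means maximum activity change from -70% to -50%; inactive means maximum activity change above -50%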;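 further: thallium influx rate constant from kinetic fluorescence after stimulation buffer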
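FluxOr-based Tl+ influx in U2OS cells transduced with KCNH2 3.1 virus; rate constants normalized to DMSO controls.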
* marks the source's active call; other numbers are inactive results; i = inactive; ? = inconclusive; . = no result shown. Only some compounds are listed: those with a hit (about 1.7% of all), similar ones and a draw of the others. On the % scale 0 is the no-effect control and ±100 the full control effect.

SMILES	RXFP1 agonist	pAkt inh	RXFP1 antag	hERG WT inh	KCNH2 3.1 inh
O=C(CN1C(=O)COc2ccccc21)NCCN1CCCC1	2%	i	3	1	-10
COc1ccc([N+](=O)[O-])cc1N(CC(O)CN1CCCC1)S(=O)(=O)c1ccc(C)cc1 (stereo not drawn)	-1%	i	-66*	2	-23
COC(=O)Nc1nn(-c2ccc(C)cc2)c(=O)c(C#N)c1C	1%	i	-6	-10	0
Cc1cccc(NC(=O)c2cc3c(=O)n4ccccc4nc3n(CC(C)C)c2=N)c1	-1%	i	.	-118*	-98*
CC(C(=O)O)N1C(=O)CSC1=S (stereo not drawn)	0%	i	-5	-20	-8
COc1ccc(C(=O)N2CCN(C3CCCCC3)CC2)cc1OC	-4%	i	-1	-11	-75*
O=C(O)c1ccc(NC(=O)C2CCN(S(=O)(=O)c3ccc4c(c3)OCCO4)CC2)cc1	.	i	7	4	5
CCCCSC1=C(C#N)C(c2ccccc2C)CC(=O)N1 (stereo not drawn)	1%	i	.	-311*	5
Cn1nnnc1SCC(=O)NC1CCCCC1	0%	i	-3	-26	-4
COc1ccc(-c2csc(N(CCCN(C)C)C(=O)c3ccccc3C)n2)cc1	0%	i	-62*	27	-32
CCOC(=O)c1ccc(N/C=C\C(=O)c2cccc(OC)c2)cc1	0%	i	.	-6	15
CCCc1cc(=O)[nH]c(SCC)n1	1%	i	-10	0	1
CCN1CCc2c(sc(NC(=O)Cc3ccccc3)c2C(N)=O)C1	5%	i	2	-11	26
O=[N+]([O-])c1ccc(-c2ccc(/C=N/Nc3nc(N4CCCC4)nc(N4CCCC4)n3)o2)cc1	1%	i	-8	i	?
COc1ccc(OC)c(NC(=O)Nc2nnc([C@H]3C[C@H](O)[C@@H](CO)O3)s2)c1	.	i	.	.	.
CCCCN(C)C1=CC2=CC(=C(C#N)C#N)CCC2CC1 (stereo not drawn)	-2%	i	-8	-87*	-102*
CCCCCCCN1C(N(C)C)=NC[C@@H]1Cc1ccccc1	-1%	i	.	-42	-90*
NC(=O)CC12CC3CC(C1)CC(CC(N)=O)(C3)C2	1%	-82%*	-1	-1	-11
Cn1c(=O)c(NCCO)c2c3c(cccc31)C(=O)c1ccccc1-2	7%	i	4	-28	5
CC(C)Cn1c(-c2cccs2)nc2ccccc21	3%	i	-14	-3	-15
COc1ccc(NC(=O)CN2CC(C)OC(C)C2)cc1Cl (stereo not drawn)	-2%	i	11	-3	8
COc1ccc(NC(=S)NCCc2ccccc2)c(OC)c1	1%	i	-7	11	-9
CC1(C)Cc2c(sc(NC(=O)COc3ccc(Cl)cc3)c2C(N)=O)C(C)(C)N1	-1%	i	3	16	-73*
CCOc1ccc2nc(-c3ccc(OC)c(OC)c3)cc(C(=O)O)c2c1	4%	i	-6	-7	10
Cc1cccc(CN2C(=O)NC(c3ccccc3)(c3ccccc3)C2=O)c1	3%	i	12	4	-89*
SMILES	RXFP1 agonist	pAkt inh	RXFP1 antag	hERG WT inh	KCNH2 3.1 inh
CCCc1cc(=O)[nH]c(SCC(N)=O)n1	0%	-125%*	-1	-1	3
COc1cc(OC)cc(-c2ncc3ccccn23)c1	1%	i	-8	-13	-8
Cc1ccc(C(=O)Nc2cccc(C(=O)N/N=C/c3ccccc3F)c2)cc1	0%	i	4	3	7
C=CCNC(=O)c1ccc(CN(c2ccc(OCC)cc2)S(=O)(=O)c2ccc(C)cc2)cc1	1%	i	-1	?	-88*
O=[N+]([O-])c1ccc(C=NNC(=S)NN=Cc2ccc([N+](=O)[O-])cc2)cc1	.	i	-62*	-10	-8
C/C(=N/NC(=O)c1ccc(C)nc1)c1ccc2c(c1)CCCC2	1%	i	-62*	-1	-29
Cc1ccc(C(=O)NCCN(C)C)cc1C	3%	-107%*	5	-6	5
CN=C(c1ccco1)n1c(=S)nc(-c2ccco2)n(C)c1=S	2%	i	-1	2	-7
COc1cccc(SCc2noc(C(=O)NCCCN3CCOCC3)c2C(=O)NCCCN2CCOCC2)c1	.	i	.	0	-98*
CS(=O)(=O)N1CCN(C(=O)COc2ccccc2)CC1	-3%	i	-6	3	-13
COc1cc2nc(N(CCCN(C)C)C(=O)c3ccc(C(=O)c4ccccc4)cc3)sc2cc1OC	0%	i	-30	27	15
CC1CN(c2ncc(/C=N/NC(=O)c3ccccc3O)s2)CC(C)O1 (stereo not drawn)	-1%	i	-73*	-4	-8
CCOC(=O)C1(Cc2ccccc2)CCN(C2Cc3ccccc3C2)CC1	-1%	i	-22	-3	-86*
COc1ccc(CN(C)CC(=O)Nc2cc(OC)c([N+](=O)[O-])cc2C)c(OC)c1	-2%	i	-15	-1	-71*
COc1ccc(-c2nc(Cn3c(SCc4ccc(C)cc4)nc4ccncc43)c(C)o2)cc1OC	1%	i	-4	-46	-122*
CC(=O)N(Cc1cccnc1)Cc1cc2ccc(C)cc2[nH]c1=O	1%	i	1	-2	26
CCc1cc2cc3c(cc2nc1SCC(=O)Nc1cc(C)on1)OCO3	28µM*	i	-1	25	-38
Cc1cc(NC(=O)COC(=O)CC2CCCC2)c([N+](=O)[O-])cc1C	0%	i	1	-13	-72*
COCc1c(C(=O)N2CCN(c3ncccn3)CC2)oc2ccccc12	0%	i	2	-3	2
CN(C)c1cccc(C(=O)OCCCC(=O)c2ccc(F)cc2)c1	1%	i	-28	-5	-130*
COC(=O)c1ccc(C(=O)OC)c(NC(=O)C2CCCO2)c1 (stereo not drawn)	0%	i	-8	-5	3
CCCCNCC1C(Oc2ccc(Cl)cc2)C(=O)N1c1ccccc1C (stereo not drawn)	-1%	i	?	5	-94*
CN(C)S(=O)(=O)c1cccc(NC(=S)N/N=C/c2cccc(O)c2)c1	1%	i	-18	4	15
CC(C)[C@H](NC(=O)[C@@H]1Cc2ccccc2CN1C(=O)OC(C)(C)C)C(=O)NC1CCCC1	2%	.	-103*	-7	-19
O=[N+]([O-])c1cccc(OCCCN2CCC(Cc3ccccc3)CC2)c1	.	i	-15	-86*	-88*

Compound activity from PubChem BioAssay.
